# “And” between values parts separate entries of the source, which are not always exact repeats. Equal entries are not always repeated. Unmarked numbers belong to inactive results. Inconclusive results are not listed. Entries that show only a call come without a potency. The source holds several records for some structures; these can differ, active in one and inactive in another. The source made the active and inactive calls. Unless noted, calls come from the whole dose curve; as a rule, active = well fitted curve in the direction sought with a large enough effect in the repeat runs; inconclusive = weak or mixed curves; inactive = no such curve, though single readings can be large; an effect the other way counts as inactive or inconclusive.
# Legend:
# [1] = qHTS assay to identify small molecule antagonists of the glucocorticoid receptor (GR) signaling pathway - cell viability counter screen (AID 720693); details: GR-bla HeLa viability, CellTiter-Glo luminescence, 18 h, with 5 nM dexamethasone present; series mostly up to 58.5 µM; note: nearly all actives have a fitted effect of over 55% in size; note: potency is the fitted concentration of half-maximal effect
# [2] = qHTS assay for identifying genotoxic compounds that show differential cytotoxicity against isogenic chicken DT40 cell lines with known DNA damage response pathways - wild type cell line (AID 743012); details: DT40 wild type chicken cells viability, CellTiter-Glo, 40 h; series mostly up to 68.4 µM; note: nearly all actives have a fitted effect of over 60% in size; note: potency is the fitted concentration of half-maximal effect
# How it was run: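 First, wild type DT40 cells were plated at 300 per well and equilibrated about 0.5 h at 37 C/5% CO2. Next, compounds in DMSO were added and exposure lasted 40 h. Finally, CellTiter-Glo was added for 30 min at room temperature and luminescence recorded.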
# [3] = qHTS assay for identifying genotoxic compounds that show differential cytotoxicity against isogenic chicken DT40 cell lines with known DNA damage response pathways - Rev3 mutant cell line (AID 743014); details: chicken DT40 Rev3-/- viability, CellTiter-Glo, 40 h; series mostly up to 68.4 µM; note: nearly all actives have a fitted effect of over 55% in size; note: potency is the fitted concentration of half-maximal effect
# [4] = qHTS assay for identifying genotoxic compounds that show differential cytotoxicity against isogenic chicken DT40 cell lines with known DNA damage response pathways - Rad54/Ku70 mutant cell line (AID 743015); details: DT40 Rad54/Ku70 mutant viability, CellTiter-Glo, 40 h; series mostly up to 66.8 µM; note: nearly all actives have a fitted effect of over 60% in size; note: potency is the fitted concentration of half-maximal effect
# [5] = qHTS assay to identify small molecule antagonists of the androgen receptor (AR) signaling pathway - cell viability counter screen (AID 743033; note: nearly all actives have a fitted effect of over 45% in size); details: AR-bla HEK293 viability, CellTiter-Glo luminescence, 16 h; series mostly up to 58.5 µM
# [6] = qHTS assay to identify small molecule antagonists of the androgen receptor (AR) signaling pathway using the MDA cell line - cell viability counter screen (AID 743041; note: nearly all actives have a fitted effect of over 45% in size; note: potency is the fitted concentration of half-maximal effect); details: MDA-kb2 viability, CellTiter-Fluor, 16 h, cells co-treated with R1881 androgen agonist; series mostly up to 70.3 µM
# How it was run: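 Cells were plated at 3,000 per well and left 5 h. Compounds in DMSO were then pinned in, followed by R1881. After 16 h at 37C, CellTiter-Fluor fluorescence gave viability.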
# [7] = qHTS assay to identify small molecule antagonists of the thyroid receptor (TR) signaling pathway - cell viability counter screen (AID 743064); details: GH3.TRE-Luc viability, CellTiter-Fluor, 24 h; series mostly up to 70.3 µM; note: nearly all actives have a fitted effect of over 50% in size; note: potency is the fitted concentration of half-maximal effect
# How it was run: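 Counter screen for cytotoxicity: compound plus T3 (1 nM final) on GH3.TRE-Luc cells, 23.5 h at 37 °C, then fluorescence viability readout with CellTiter-Fluor.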
# [8] = system: thyroid hormone receptor (rat, GH3 cells); assay: qHTS assay to identify small molecule agonists of the thyroid receptor (TR) signaling pathway (AID 743066; calls by dose curve); details: GH3.TRE-Luc cells, TR agonist luciferase, 24 h; series mostly up to 83.9 µM
# [9] = qHTS assay to identify small molecule antagonists of the estrogen receptor alpha (ER-alpha) signaling pathway - cell viability counter screen (AID 743074; calls by dose curve;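 note: HEK293 cells carrying ER-alpha-UAS-bla reporter stimulated with 17beta-estradiol; nearly all actives have a fitted effect of over 45% in size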); details: ERalpha-bla HEK293 viability, CellTiter-Glo luminescence, 18 h; series mostly up to 69.4 µM
# [10] = qHTS assay to identify small molecule antagonists of the estrogen receptor alpha (ER-alpha) signaling pathway using the BG1 cell line - cell viability counter screen (AID 743081); details: BG1Luc4E2 viability, CellTiter-Fluor, 22 h; series mostly up to 70.3 µM;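 note: compound given together with 17beta-estradiol as the ER stimulus; nearly all actives have a fitted effect of over 45% in size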; note: potency is the fitted concentration of half-maximal effect
# [11] = biological target: Aromatase (Homo sapiens) (UniProt P11511); assay: qHTS assay to identify aromatase inhibitors (AID 743083); details: MCF-7 aro ERE, testosterone-driven ERE luciferase, 24 h; series mostly up to 70.3 µM; note: nearly all actives have a fitted effect of over 55% in size; note: potency is the fitted concentration of half-maximal effect
# Chain of Aromatase (Homo sapiens) (P11511 whole entry, looked up): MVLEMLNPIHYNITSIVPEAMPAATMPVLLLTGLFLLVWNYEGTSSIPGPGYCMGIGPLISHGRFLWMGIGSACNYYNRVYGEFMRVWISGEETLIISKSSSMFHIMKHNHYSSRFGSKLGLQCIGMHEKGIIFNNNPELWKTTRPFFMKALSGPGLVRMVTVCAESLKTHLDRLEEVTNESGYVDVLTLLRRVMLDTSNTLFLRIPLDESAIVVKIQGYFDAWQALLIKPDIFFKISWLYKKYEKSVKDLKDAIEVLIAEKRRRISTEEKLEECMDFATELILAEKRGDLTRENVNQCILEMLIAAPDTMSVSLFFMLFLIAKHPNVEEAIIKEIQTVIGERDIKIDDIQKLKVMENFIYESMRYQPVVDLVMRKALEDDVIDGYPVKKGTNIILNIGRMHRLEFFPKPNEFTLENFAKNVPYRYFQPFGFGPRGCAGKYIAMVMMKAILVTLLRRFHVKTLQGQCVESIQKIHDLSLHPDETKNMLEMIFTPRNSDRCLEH
# [12] = qHTS assay to identify small molecule antagonists of the thyroid receptor (TR) signaling pathway (AID 743065); details: GH3.TRE-Luc, T3-stimulated luciferase inhibition, 23.5 h; series mostly up to 70.3 µM; note: nearly all actives have a fitted effect of over 55% in size; note: potency is the fitted concentration of half-maximal effect
# How it was run: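 Antagonism measured as loss of luciferase signal in GH3 cells stably carrying a TRE-luciferase reporter, co-treated with compound and T3 (1 nM final) for 23.5 h at 37 C. Viability was read in the same well by CellTiter-Fluor.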
# [13] = biological target: Androgen receptor (Homo sapiens) (UniProt P10275); assay: qHTS assay to identify small molecule antagonists of the androgen receptor (AR) signaling pathway (AID 743035; active = well fitted inhibition curve with a large enough effect in the signal ratio in the repeat runs, not every such curve was filed as active; the % refers to the signal ratio); details: HEK293 AR-UAS-bla, R1881-stimulated, beta-lactamase FRET, 16 h; series mostly up to 58.5 µM
# Chain of Androgen receptor (Homo sapiens) (P10275 whole entry, looked up): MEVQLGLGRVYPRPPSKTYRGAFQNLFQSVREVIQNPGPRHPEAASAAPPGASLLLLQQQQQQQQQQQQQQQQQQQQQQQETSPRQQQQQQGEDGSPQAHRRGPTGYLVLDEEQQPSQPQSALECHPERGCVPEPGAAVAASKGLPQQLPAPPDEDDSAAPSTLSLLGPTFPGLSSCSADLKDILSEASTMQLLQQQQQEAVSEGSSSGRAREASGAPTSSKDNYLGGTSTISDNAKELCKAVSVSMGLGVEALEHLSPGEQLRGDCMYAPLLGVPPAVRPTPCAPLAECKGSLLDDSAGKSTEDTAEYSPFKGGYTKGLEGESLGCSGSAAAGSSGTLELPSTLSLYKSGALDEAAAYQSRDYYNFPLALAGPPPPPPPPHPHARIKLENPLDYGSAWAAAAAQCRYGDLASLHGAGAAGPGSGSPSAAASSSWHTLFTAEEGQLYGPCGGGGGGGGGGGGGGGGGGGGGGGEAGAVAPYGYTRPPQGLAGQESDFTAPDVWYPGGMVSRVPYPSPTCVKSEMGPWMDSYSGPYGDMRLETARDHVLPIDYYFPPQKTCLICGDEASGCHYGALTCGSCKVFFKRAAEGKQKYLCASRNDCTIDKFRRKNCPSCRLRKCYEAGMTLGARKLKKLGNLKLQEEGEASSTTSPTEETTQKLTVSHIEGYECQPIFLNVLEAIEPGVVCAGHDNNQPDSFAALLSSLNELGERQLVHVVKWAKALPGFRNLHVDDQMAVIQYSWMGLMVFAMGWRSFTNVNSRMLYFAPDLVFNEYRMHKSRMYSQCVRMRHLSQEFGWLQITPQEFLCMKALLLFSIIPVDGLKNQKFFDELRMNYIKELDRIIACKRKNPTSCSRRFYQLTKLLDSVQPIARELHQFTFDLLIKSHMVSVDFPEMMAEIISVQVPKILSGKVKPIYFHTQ
# How it was run: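 Beta-lactamase FRET read (2 h RT incubation with LiveBLAzer B/G) following 16 h of compound plus R1881 treatment of AR-UAS-bla HEK293 cells, which had been pre-incubated 4 h at 37C.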
# [14] = biological target: Androgen receptor (Homo sapiens) (UniProt P10275); assay: qHTS assay to identify small molecule agonists of the androgen receptor (AR) signaling pathway using the MDA cell line (AID 743040; note: nearly all actives have a fitted effect of over 20% in size); details: MDA-kb2 AR-luc cells, MMTV luciferase, 16 h, hits give high values; series mostly up to 70.3 µM
# How it was run: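 Cells plated, 5 h at 37C/0% CO2; compound or DMSO pinned; 16 h at 37C; ONE-Glo added; luminescence measured after 30 min at room temperature. Reporter line: MDA-kb2 with MMTV-luciferase responsive to AR and GR.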
# [15] = biological target: Androgen receptor (Homo sapiens) (UniProt P10275); assay: qHTS assay to identify small molecule antagonists of the androgen receptor (AR) signaling pathway using the MDA cell line (AID 743042; note: nearly all actives have a fitted effect of over 55% in size); details: MDA-kb2 AR-luc, MMTV luciferase, R1881 antagonist, 16 h; series mostly up to 70.3 µM
# How it was run: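 Antagonist mode: compounds plus R1881 agonist added to MDA-kb2 AR-luc cells, incubated 16 h at 37C. Luciferase reporter luminescence quantified, with multiplexed CellTiter-Fluor readout for cell viability.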
# [16] = biological target: Estrogen receptor (Homo sapiens) (UniProt P03372); assay: qHTS assay to identify small molecule antagonists of the estrogen receptor alpha (ER-alpha) signaling pathway (AID 743069; active = well fitted curve in the direction sought with a large enough effect in the signal ratio in the repeat runs, not every such curve was filed as active; the % refers to the signal ratio); details: HEK293 ER-alpha-UAS-bla, beta-lactamase ratio, antagonist mode; series mostly up to 69.4 µM
# Chain of Estrogen receptor (Homo sapiens) (P03372 whole entry, looked up): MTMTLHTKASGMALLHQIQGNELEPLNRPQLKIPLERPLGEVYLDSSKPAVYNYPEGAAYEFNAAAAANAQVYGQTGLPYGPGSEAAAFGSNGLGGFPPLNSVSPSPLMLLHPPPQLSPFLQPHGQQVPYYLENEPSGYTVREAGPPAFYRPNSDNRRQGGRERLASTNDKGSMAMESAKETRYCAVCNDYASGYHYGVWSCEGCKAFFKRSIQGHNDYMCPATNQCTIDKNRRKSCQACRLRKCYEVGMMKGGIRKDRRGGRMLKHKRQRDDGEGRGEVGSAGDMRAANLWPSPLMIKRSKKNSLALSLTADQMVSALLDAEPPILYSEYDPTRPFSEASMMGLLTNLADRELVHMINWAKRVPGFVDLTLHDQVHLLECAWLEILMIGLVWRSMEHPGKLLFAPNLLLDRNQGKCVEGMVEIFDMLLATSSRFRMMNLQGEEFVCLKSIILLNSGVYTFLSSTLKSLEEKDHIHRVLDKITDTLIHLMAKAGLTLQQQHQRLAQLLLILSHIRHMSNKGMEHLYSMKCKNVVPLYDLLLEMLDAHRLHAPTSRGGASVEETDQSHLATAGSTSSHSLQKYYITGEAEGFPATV
# How it was run: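 ER-alpha-UAS-bla GripTite HEK293 line; 2% charcoal-stripped FBS overnight; plated, 4 hr 37C/5% CO2; cpd in DMSO + 17beta-estradiol, 18 hr 37C; LiveBLAzer B/G FRET substrate 2 hr RT; fluorescence intensity.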
# [17] = biological target: Estrogen receptor (Homo sapiens) (UniProt P03372); assay: qHTS assay to identify small molecule agonists of the estrogen receptor alpha (ER-alpha) signaling pathway (AID 743075; calls by dose curve;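 note: HEK293 GripTite cells with ER-alpha and UAS-driven beta-lactamase reporter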); details: HEK293 ER-alpha-UAS-bla, beta-lactamase FRET ratio, 18 h; series mostly up to 70.1 µM
# [18] = qHTS assay to identify small molecule antagonists of the estrogen receptor alpha (ER-alpha) signaling pathway using the BG1 cell line (AID 743080; calls by dose curve;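 note: BG1 cells stimulated with 17beta-estradiol alongside compound; nearly all actives have a fitted effect of over 25% in size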); details: BG1Luc4E2 ERE-luciferase antagonist mode, luminescence; series mostly up to 70.3 µM
# How it was run: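 BG1Luc4E2, endogenous ER-alpha, 4xERE-luc; 5 d charcoal-stripped FBS, phenol red free; 24 h plating; cpd + 17beta-estradiol 21.5 h, 37 C/5% CO2; CellTiter-Fluor viability 30 min, then ONE-Glo luciferase 30 min RT.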
# [19] = biological target: Estrogen receptor (Homo sapiens) (UniProt P03372); assay: qHTS assay to identify small molecule agonists of the estrogen receptor alpha (ER-alpha) signaling pathway using the BG1 cell line (AID 743079); details: BG1Luc4E2 cells, ERE-luciferase agonist, 22 h; series mostly up to 70.3 µM; note: nearly all actives have a fitted effect of over 20% in size
compound,measurement,setting,value
O=C(O)CNc1ccccc1,Potency,[1],inactive
same,Potency,[2],inactive
same,Potency,[3],inactive
same,Potency,[4],inactive
same,Potency,[5],inactive
same,Potency,[6],inactive
same,Potency,[7],inactive
same,outcome,[8],inactive
same,outcome,[9],inactive
same,Potency,[10],inactive
same,Potency,[11],inactive
O=C(O)c1cc(C(=O)O)cc([N+](=O)[O-])c1,Potency,[1],inactive
same,Potency,[2],inactive
same,Potency,[3],inactive
same,Potency,[4],inactive
same,Potency,[5],inactive
same,Potency,[6],inactive
same,Potency,[12],inactive
same,outcome,[8],inactive
same,outcome,[9],inactive
same,Potency,[10],inactive
same,Potency,[11],inactive
CC/C=C/CCO,Potency,[1],inactive
same,Potency,[2],inactive
same,Potency,[4],inactive
same,Potency,[5],inactive
same,Potency,[6],inactive
same,Potency,[7],inactive
same,Potency,[12],inactive
same,outcome,[8],inactive
same,outcome,[9],inactive
same,Potency,[10],inactive
CCCc1ccc(OC)cc1,Potency,[1],inactive
same,Potency,[2],inactive
same,Potency,[4],inactive
same,Potency,[5],inactive
same,Potency,[13],inactive
same,outcome,[14],inactive
same,Potency,[6],inactive
same,Potency,[15],inactive
same,Potency,[16],inactive
same,outcome,[9],inactive
same,Potency,[17],inactive
same,Potency,[18],inactive
same,Potency,[10],inactive
same,Potency,[11],inactive
CC1=CC(=C(c2ccc(N)cc2)c2ccc(N)cc2)C=CC1=N,Potency,[1],inactive
same,Potency,[2],5.31 µM (active)
same,Potency,[3],5.96 µM (active) and 3.1 µM (active)
same,Potency,[4],5.96 µM (active)
same,Potency,[6],7.5 µM (active)
same,Potency,[7],13.3 µM (active)
same,Potency,[12],10.6 µM (active)
same,activation,[8],-3.23% [at 8.08 µM]
same,Potency,[17],inactive
same,activation,[19],1.34% [at 8.47 µM]
same,Potency,[10],11.9 µM (active)
same,"activity change, negative = cytotoxicity",[10],-20.8% [at 8.47 µM]
same,Potency,[11],8.41 µM (active)
CC(CN=Cc1ccccc1O)N=Cc1ccccc1O (centres undefined),Potency,[1],inactive
same,Potency,[2],inactive
same,Potency,[4],inactive
same,Potency,[5],inactive
same,Potency,[6],inactive
same,Potency,[7],inactive
same,Potency,[12],inactive
same,outcome,[8],inactive
same,outcome,[9],inactive
same,Potency,[10],inactive
same,Potency,[11],inactive
CCCCCCCCC(=O)OCC(C)OC(=O)CCCCCCCC (centres undefined),Potency,[1],inactive
same,Potency,[2],inactive
same,Potency,[3],inactive
same,Potency,[5],inactive
same,Potency,[6],inactive
same,Potency,[7],inactive
same,Potency,[12],inactive
same,outcome,[8],inactive
same,outcome,[9],inactive
same,Potency,[10],inactive
same,Potency,[11],inactive
CC(C)(C)c1ccc(CCC=O)cc1,Potency,[1],inactive
same,Potency,[2],inactive
same,Potency,[3],inactive
same,Potency,[4],inactive
same,Potency,[6],inactive
same,Potency,[7],inactive
same,Potency,[12],inactive
same,outcome,[8],inactive
same,Potency,[16],inactive
same,outcome,[9],inactive
same,Potency,[17],inactive
same,Potency,[19],inactive
same,Potency,[10],inactive
Nc1ncnc2c1ncn2[C@@H]1O[C@H](CO)[C@@H](O)[C@H]1O,Potency,[1],inactive
same,Potency,[2],inactive
same,Potency,[3],inactive
same,Potency,[6],inactive
same,Potency,[7],inactive
same,Potency,[16],inactive
same,outcome,[9],inactive
same,Potency,[17],inactive
same,Potency,[19],inactive
same,Potency,[10],inactive
same,Potency,[11],inactive
Nc1ccccc1Nc1ccccc1,Potency,[1],55.1 µM (active)
same,Potency,[2],19.4 µM (active)
same,Potency,[3],8.66 µM (active)
same,Potency,[4],15.4 µM (active)
same,Potency,[6],inactive
same,Potency,[7],15.4 µM (active)
same,Potency,[12],12.2 µM (active)
same,outcome,[9],inactive
same,Potency,[10],inactive
CCCCOC(=O)CC#N,Potency,[1],inactive
same,Potency,[2],inactive
same,Potency,[4],inactive
same,Potency,[5],inactive
same,Potency,[6],inactive
same,Potency,[7],inactive
same,Potency,[12],inactive
same,outcome,[8],inactive
same,Potency,[16],inactive
same,outcome,[9],inactive
same,Potency,[17],inactive
same,Potency,[19],inactive
same,Potency,[18],inactive
same,Potency,[10],inactive
same,Potency,[11],inactive
